Pf apPOL block = Pf-apPOL DNA polymerase inhibition; inhibition, % at 10 µM; 210,000 compounds, 0.25% hits; Recombinant Pf-apPOL, molecular beacon fluorescence, 1.5 h
mHTT-CaM PPI inh = inhibitors of human mutant huntingtin-calmodulin interaction | AlphaScreen His-mHTT/GST-CaM binding, luminescence | AID 1671202 | 190,000 compounds, 3.6% hits | inhibition, % at 15 µM
A number is an active result; - = inactive; . = no result given; ! = a repeat was not active. Sampled rows, rich in hits. Any-hit rate of the full collection: about 3.6%. Rule as the data show it: active = inhibition above about 50%; inactive = the rest.

SMILES	Pf apPOL block	mHTT-CaM PPI inh
N#Cc1c(-c2ccc(Nc3ccccc3)cc2)nn(-c2ccccc2)c1N	-	53
CC(=O)CC1c2cc(F)ccc2C=C(c2ccsc2)N1c1ccc(C#CC2(O)CCCCC2)cc1 (stereo not drawn)	-	-
CCn1cc(CC(=O)NC2CC2)c2cccnc21	-	-
COc1cccc(CC(=O)N2CCC(c3nc(C(=O)N4CCCCC4)c(C)o3)CC2)c1	-	-
Cc1noc(C)c1CC(=O)N1CCCn2cc(-c3ccccc3F)nc21	-	-
CC1CCCC(C)N1C(=C(Cl)Cl)C(=C1SCCS1)[N+](=O)[O-] (stereo not drawn)	-	72.0
COc1ccccc1-c1nc(C2CCN(C(=O)c3cccc(Cl)c3)CC2)no1	-	63
C[C@@]12CCC=C[C@H]1[C@H](c1cccc([N+](=O)[O-])c1)N(Cc1ccccc1)C2=O	-	-
C[C@H]1C(c2ccccc2)=NN(c2ccccc2)[C@@H]1CO	-	-
CN(c1cc2c(c3c1ccn3C)C1CCC2O1)C1CCCCC1 (stereo not drawn)	-	59
Cc1cc(Cl)ccc1OC(C)C(=O)N1CCN(c2ccc([N+](=O)[O-])cc2)CC1 (stereo not drawn)	55	-
Nc1ccccc1-c1nnc(SCc2ccccc2)[nH]c1=O	-	-
OC(COCCC12CC3CC(CC(C3)C1)C2)CN1CCN(Cc2ccccc2)CC1 (stereo not drawn)	-	56.6
NC(N)=Nc1nc(-c2ccccc2)c(-c2ccccc2)s1	-	100
c1ccc(Oc2ccc(N3COc4cc5c(cc4C3)OCO5)cc2)cc1	-	-
CCCCC(=O)Nc1ccc(NC(=O)c2ccc(C)c(C)c2)cc1OC	-	-
Cc1ccc(N=C2C(=O)Nc3ccc(C)c(Br)c32)cc1	-	-
CCN(CC)C1C(=O)Nc2ccc(Cl)cc2C1c1ccccc1 (stereo not drawn)	-	95
Cc1noc(-c2nn(C)c3c2CN(C(=O)Nc2cccc(F)c2)CC3)n1	-	-
COc1cccc(C(NC(=O)c2ccccc2)c2ccc3cccnc3c2O)c1 (stereo not drawn)	-	100.0
COc1ccc(N=c2scc(-c3ccc(OC)cc3F)n2CCO)cc1	-	-
CC(C)(C)n1nc2c(c1-n1cccc1)CN(C(=O)c1cc(-c3ccco3)[nH]n1)C2	82	99
Cc1ccc(-n2c(=O)c3sccc3n(CC(=O)c3ccccc3)c2=O)cc1F	-	-
COc1ccc(Cl)cc1NC(=O)c1c(NCc2cccnc2)sc2c1CCC2	-	93
Cc1ccc(C(=O)N2CC=C(C(=O)N3CCCC3)CC2)cc1	-	-
SMILES	Pf apPOL block	mHTT-CaM PPI inh
O=C(Nc1ccc2c(=O)c3ccccc3oc2c1)c1cccc([N+](=O)[O-])c1	-	-
COc1ccc(N=Cc2ccc(Br)c([N+](=O)[O-])c2)cc1OC	-	54
CC1CCN(C(=O)C2c3ccccc3CCN2CC(=O)Nc2ccc(Cl)cc2F)CC1 (stereo not drawn)	-	68
N#CCC12CC3CC(CC(C3)C1)C2	.	-
CC(=O)N1CCCC(c2ccnc(-c3ccc(C)cc3)n2)C1 (stereo not drawn)	-	-
c1ccc(CN2CCN(Cc3ccccn3)CC2)nc1	-	-
COc1ccc(NC(=O)N2CCc3c(c(COc4ccc(F)cc4)nn3C)C2)cc1F	-	-
COC(=O)c1ccc(NC(=O)C(=O)NCc2ccc3c(c2)OCO3)cc1	-	-
CCS(=O)(=O)c1ccc(-c2nnc(NC(=O)c3c[nH]c4ccccc34)o2)cc1	-	-
O=C(c1ccccc1)N1CCN(c2ccnc3cc(Cl)ccc23)CC1	-	.
COc1ccc(N2CCN(C(=O)c3nc(-c4cccc(F)c4)n4c3CCCCC4)CC2)cc1	-	-
O=C(c1ccccc1Br)N1CCN(c2cccc(Cl)c2)CC1	-	64!
Cc1ccccc1C1C2=C(CC(C)(C)CC2=O)Nc2nc(C(F)(F)F)nn21 (stereo not drawn)	-	-
Cc1ccc2[nH]cc(CCN3CC(C(=O)Nc4ccccc4C)CC3=O)c2c1 (stereo not drawn)	-	-
COCCNC(=O)C1Cc2ccccc2N2CCN(c3ccccc3F)CC12 (stereo not drawn)	-	-
Cn1cc(CN2CCC(C(=O)NCCCN3CCCC3)CC2)c2cc(Cl)ccc21	-	54.7
CCOc1ccc(C2OC(=O)Cc3cc(OCC)c(OCC)cc32)cc1OCC (stereo not drawn)	-	-
COc1cc(/C=C2\C(=O)NN(c3ccc(F)c(Cl)c3)C2=O)ccc1O	-	-
O=C(Cc1csc(Nc2ccc(Cl)cn2)n1)NCC1CCCO1 (stereo not drawn)	-	-
CC(c1ccccc1)N1CCN(c2c3c(nc4ncnn24)CCC3)CC1 (stereo not drawn)	-	-
Cc1ccc(NC(=O)N2CCc3nc(Cc4cccc(F)c4)[nH]c(=O)c3C2)cc1C	-	-
CC(C)=CCCC(C)NCc1ccco1 (stereo not drawn)	-	-
COc1ccc2c(c1)N1CCN(c3ccc(C)cc3)CC1C(C(=O)NC1CC1)C2 (stereo not drawn)	-	65

Bioassay records (PubChem)
